From PubChem BioAssay AID1029 (Sanford-Burnham Center for Chemical Genomics, 2008)
The whole screen tested about 110,000 compounds, of which about 80 (0.07%) were called active. This is one part of a sample in which actives are shown more often than they occur.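 Rule for the calls: active = inhibition above the mean of the plate negative controls plus 5 SD (cut at about 13% in these data); inactive = the rest.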

Assay: blockers of IgG-bead uptake by macrophages – imaging, J774A.1 cells, IgG beads, primary screen (AID 1029);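 note: phagocytic index as fraction of beads internalized from green versus red external bead signal; plate controls were DMSO negative control for no effect and cytochalasin-D positive control for full effect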
Conditions: J774A.1 macrophage IgG-bead phagocytosis, at 5 µM, hits give high values

Row | SMILES | inhibition
1 | Cc1cc(NCc2ccco2)n2c(nc3ccccc32)c1C#N | -1.3% (inactive)
2 | CC(OC(=O)c1ccccc1N1C(=O)C2C3CCC(C3)C2C1=O)C(=O)c1ccccc1 (stereo unspecified) | -1.86% (inactive)
3 | C=CCn1c(SCc2ccc(Cl)c(Cl)c2)nnc1C(CO)NC(=O)c1ccc(OC)cc1 (stereo unspecified) | -2.58% (inactive)
4 | CCOc1ccc2nc(NC(=O)c3cc([N+](=O)[O-])ccc3N3CCOCC3)sc2c1 | 3.64% (inactive)
5 | CCC(=O)/C=C1\Sc2ccccc2N1CC | -1.58% (inactive)
6 | CO/N=C(\N)c1ccc([N+](=O)[O-])cc1 | -3.92% (inactive)
7 | CCN(CC)CCNCc1ccc(OCc2ccc(Cl)nc2)c(OC)c1 | -2.95% (inactive)
8 | COc1ccc(C)cc1NC(=O)C(OC(=O)c1cccc(S(=O)(=O)N(C)c2ccccc2)c1)c1ccccc1 (stereo unspecified) | -5.86% (inactive)
9 | COc1ccc(-c2csc3ncnc(Oc4ccc5c(C)cc(=O)oc5c4)c23)cc1 | -2.34% (inactive)
10 | CC1=C[C@H]2Cc3cc(C)cc(C)c3S(=O)(=O)[C@@H]2C=C1 | -2.51% (inactive)
11 | Cc1ccc(NC(=O)CC2S/C(=N/N=C3\CCCc4ccccc43)NC2=O)cc1 (stereo unspecified) | -6.09% (inactive)
12 | O=C(CN1CCc2ccccc21)NC(c1ccccc1)c1ccccc1 | -5.11% (inactive)
13 | Cc1ccc(CN2C(=O)N/C(=C/c3cc(C)n(-c4ccccn4)c3C)C2=O)cc1 | -12.6% (inactive)
14 | Cc1nn(Cc2ccc(Cl)cc2)c(Cl)c1/C=N/NC(=O)c1cccnc1 | -2.24% (inactive)
15 | CC(C)(C)NCCCOc1ccc(Cl)cc1C(C)(C)C | -2.22% (inactive)
16 | Cc1ccc(S(=O)(=O)N(Cc2ccc(Cl)cc2)c2ccccc2C(=O)NCc2cccnc2)cc1 | -8.82% (inactive)
17 | COc1cc2c(cc1/C=C1/NC(=O)N(c3ccccc3)C1=O)OCO2 | -3.27% (inactive)
18 | O=C(NNC(=O)c1cc2c(s1)CCCC2)c1ccccc1 | -4.32% (inactive)
19 | COc1ccc(C(=O)CSc2nnc(NC(=O)C3CC(=O)N(c4cccc(OC)c4)C3)s2)cc1 (stereo unspecified) | 6.45% (inactive)
20 | O=C(N/N=C/c1ccc(Br)o1)c1cncc(Br)c1 | -4.83% (inactive)
21 | NC1=C([N+](=O)[O-])C(c2ccccc2)C2=C(CCCC2=O)O1 (stereo unspecified) | -3.95% (inactive)
22 | CCCCN(CC)C(=O)c1ccc2c(c1)OCO2 | 1.32% (inactive)
23 | CCOc1ccc(C(=O)NC(=S)Nc2ccc(NC(=O)C(C)C)cc2)cc1[N+](=O)[O-] | -0.7% (inactive)

Row | SMILES | inhibition
24 | Cc1nnc(SCc2cc(=O)[nH]c(N3CCN(Cc4ccccc4)CC3)n2)s1 | 55.5% (active)
25 | S=C(NCC1COc2ccccc2O1)Nc1ccc(Br)cc1 (stereo unspecified) | -5.67% (inactive)
26 | NC(=O)Nc1ccccc1C(=O)NCCc1ccccc1 | 2.64% (inactive)
27 | Cc1nn(Cc2ccc(F)cc2)c(C)c1NC(=O)c1cccnc1Cl | -2.17% (inactive)
28 | CN(C)CCNC(=O)/C(=C/c1cccc([N+](=O)[O-])c1)NC(=O)c1ccccc1 | -4.59% (inactive)
29 | CC(=O)c1ccc2c(c1)c1ccccc1n2CC(C)C | 0.3% (inactive)
30 | CC(C)(C)C(=O)N1CCC[C@@]1(CO)C(=O)O | 0.17% (inactive)
31 | CCCOc1ccc(NC(=O)C2OC3OC(C)(C)OC3C3OC(C)(C)OC23)cc1 (stereo unspecified) | -11.4% (inactive)
32 | CC(C)CNC(=S)Nc1ccc(F)cc1 | -3.14% (inactive)
33 | Cc1nc2c(C(=O)NCc3cccs3)cnn2c(C)c1Cc1ccc(F)cc1 | -10.6% (inactive)
34 | O=C1NC(c2ccccc2)CCC1(Cl)Cl (stereo unspecified) | 2.89% (inactive)
35 | CCOc1ccc(Oc2nc(C)cc(OC)n2)nn1 | -0.15% (inactive)
36 | CCCCOc1ccc(C(=O)N/C(=C/C=C/c2ccccc2)C(=O)N2CCOCC2)cc1 | -6.1% (inactive)
37 | CC(=O)Nc1cccc(/C(C)=N/NC(=O)c2c(-c3ccccc3Cl)noc2C)c1 | -2.62% (inactive)
38 | CCCC/S(C)=N/S(=O)(=O)c1ccc(C)cc1 (stereo unspecified) | -3.8% (inactive)
39 | CCOc1ccccc1N1CCN(C(=S)Nc2ccc(S(N)(=O)=O)cc2)CC1 | -1.85% (inactive)
40 | CCCc1nc(SCC(=O)Nc2ccc(S(=O)(=O)N(C)C)cc2)c2ccccc2n1 | -8.66% (inactive)
41 | O=C(NC(=S)Nc1cc(C(F)(F)F)ccc1N1CCOCC1)c1ccc(-c2cccc(Cl)c2)o1 | -11.9% (inactive)
42 | COc1ccc(/C=N/NC(=O)c2ccc(Cl)cc2)cc1COC(C)=O | -2.06% (inactive)
43 | O=C(NC(=O)N1CCOCC1)c1ccccc1 | -2.51% (inactive)
44 | CC(C)(C)C1CCC(=NNC(=O)c2cc(-c3ccccc3)n[nH]2)CC1 (stereo unspecified) | 0.48% (inactive)
45 | O=C1CCCC(O)=C1N=Nc1ccc2ncsc2c1 | 105% [artifact] (active)
46 | Cc1nn(-c2ccccc2)c2c1C(c1cccc([N+](=O)[O-])c1)N(c1ccccc1)C(=O)N2 (stereo unspecified) | -9.61% (inactive)

Row | SMILES | inhibition
47 | Cc1ccc(N(Cc2cc3ccccc3[nH]c2=O)C(=O)c2cccs2)cc1 | 0.22% (inactive)
48 | CCOC(=O)/C(=N\Nc1cc(Cl)ccc1Cl)N1CCN(C)CC1 | -4.83% (inactive)
49 | COc1ccccc1OCc1ccc(C(=O)N2CCN(C)CC2)o1 | 0.11% (inactive)
50 | CCCCN(CC)C(=S)Nc1ccc2nc3n(c(=O)c2c1)CCCCC3 | -7.14% (inactive)
51 | CC(=O)Nc1ccc(/C(C)=N/NC(=O)CN(c2ccccc2Br)S(C)(=O)=O)cc1 | -1.53% (inactive)
52 | COc1ccc(NC(C(=O)Nc2cccc(C(C)=O)c2)c2ccccc2)cc1 (stereo unspecified) | -15.7% (inactive)
53 | CC1CCCCN1S(=O)(=O)c1ccc(S(=O)(=O)N(CC(=O)Nc2ccccc2)Cc2cccs2)cc1 (stereo unspecified) | -1.49% (inactive)
54 | Cc1ccc(C(=O)Oc2coc(CSc3nnc(NC(=O)c4cccs4)s3)cc2=O)cc1C | -0.5% (inactive)
55 | C/C(=N\NC(=O)Cc1ccc(F)cc1)c1ccc(F)cc1 | -0.05% (inactive)
56 | COCCn1c(SCC(=O)Nc2ccc3c(c2)CCC3)nc2ccccc2c1=O | -6.84% (inactive)
57 | Cc1[nH]n(-c2ccccc2)c(=O)c1/C=N/NC(=O)c1ccoc1C | 3.58% (inactive)
58 | CCOC(=O)CNC(=O)/C=C/c1c(Cl)cccc1Cl | -2.32% (inactive)
59 | COc1ccc([C@H]2[C@H](C(C)=O)N3N=Cc4ccccc4C3C23C(=O)OC(C)(C)OC3=O)cc1 (stereo partly specified) | 5.33% (inactive)
60 | C=CCc1ccccc1OCC(=O)N/N=C/c1ccccc1OCC | 1.26% (inactive)
61 | Cc1cc(/C=C2\SC(=Nc3ccc(N4CCOCC4)cc3)N(C)C2=O)c(C)n1-c1cccnc1 | -0.72% (inactive)
62 | CC(C)C(C)(C#N)NC(=O)CSc1nc2scc(-c3ccccc3)c2c(=O)[nH]1 (stereo unspecified) | -2.01% (inactive)
63 | CC(=O)NC(Cc1ccccc1)C(=O)NC1CCN(c2ncccc2[N+](=O)[O-])CC1 (stereo unspecified) | 1.47% (inactive)
64 | Cc1ccc(N=C2NC(=O)c3cccc([N+](=O)[O-])c32)cc1 | -5.47% (inactive)
65 | Cc1c(Cl)c([N+](=O)[O-])nn1CCCC(=O)Nc1cc(Cl)ccc1Cl | -3.17% (inactive)
66 | CCCOC(=O)c1ccc(N2C(=O)c3ccccc3C2=O)cc1 | -13.4% (inactive)
67 | COc1ccc(C(=O)COC(=O)c2ccc3ccccc3n2)cc1 | -5.54% (inactive)
68 | N=c1n(CCc2ccccc2)c2ccccc2n1Cc1ccccc1F | -1.86% (inactive)
69 | COc1cc(C(=O)NNC(=O)c2ccc(S(=O)(=O)N3CCCCC3)cc2)cc(OC)c1OC | -4.43% (inactive)

Row | SMILES | inhibition
70 | COc1cc(CCC(=O)OCC(=O)Nc2cccc(S(N)(=O)=O)c2)cc(OC)c1OC | -3.93% (inactive)
71 | COc1ccc2c(CC(=O)OCC(=O)Nc3ccccc3[N+](=O)[O-])coc2c1 | -0.7% (inactive)
72 | NS(=O)(=O)c1ccc(N=Cc2ccc(Br)s2)cc1 | -3.71% (inactive)
73 | COCCCNC(=S)NC(=O)c1ccccc1 | -6.86% (inactive)
74 | O=[N+]([O-])c1ccc(NCCCO)c(C(F)(F)F)c1 | -3.18% (inactive)
75 | CCCn1c(=O)c2c(C(F)(F)F)cc(-c3cccs3)nc2n(CCC)c1=O | 1.31% (inactive)
76 | O=C(/C=C\c1ccc2c(c1)OCO2)NC1(C(=O)Nc2ccc3c(c2)OCCO3)CCCCC1 | -2.27% (inactive)
77 | Cc1nc2ccccc2nc(C)c1=NOCc1ccc(Cl)cc1Cl | -8.1% (inactive)
78 | Cc1ccc(/C=C/C(=O)Nc2cc(S(=O)(=O)N3CCCCCC3)ccc2OCC(F)(F)F)o1 | -12.4% (inactive)
79 | COc1ccc2nc(Nc3nc(-c4cc5ccccc5oc4=O)cs3)sc2c1 | 0.77% (inactive)
80 | COc1ccc(/C=C/C(=O)OCC(=O)NCc2cccs2)cc1OC | -8.33% (inactive)
81 | COc1ccccc1N1CCN(CC(=O)NC(=O)NCc2ccco2)CC1 | -5.49% (inactive)
82 | COCCNC(=O)c1ccccc1NS(=O)(=O)c1ccc(C)c([N+](=O)[O-])c1 | -2.99% (inactive)
83 | Cc1ccc(C)c(OCC(=O)N2CCN(C(=O)c3ccco3)CC2)c1 | -4.31% (inactive)
84 | COc1ccc(OCC(=O)Nc2cc(C)c(Cl)cc2OC)c([N+](=O)[O-])c1 | -2.85% (inactive)
85 | O=C(CSc1nnc(-c2ccncc2)o1)NCc1ccc(Cl)cc1 | -5.78% (inactive)
86 | Nc1nc(NC(=O)/C=C/c2ccccc2)nn1-c1ccccc1 | -0.41% (inactive)
87 | COc1cc(C2C(N3C(=O)c4ccccc4C3=O)C(=O)N2c2ccc(C)c(C)c2)cc(OC)c1OC (stereo unspecified) | -9.54% (inactive)
88 | O=C(N/N=C/c1ccc2c(c1)OCO2)c1ccc(Cn2cc([N+](=O)[O-])cn2)o1 | -3.46% (inactive)
89 | C=CCn1c(CCNC(=O)c2cccs2)n[nH]c1=S | -0.81% (inactive)
90 | CCc1c(C)nc(N2CCN(Cc3ccccc3)CC2)[nH]c1=O | -1.2% (inactive)
91 | O=c1cc(CSc2ccccn2)nc(N2CCN(c3ccccc3)CC2)[nH]1 | -1.3% (inactive)
